{
  "source": "PubChem BioAssay (NCATS)",
  "note": "Several values for one entry are separate records, joined by “and”; a condition that tells them apart may be missing. Identical values can stand only once. Results filed as inconclusive are left out. Activity calls are given as the source filed them. Calls follow the shape of the dose curve; as a rule, active = well fitted cell-killing curve with a large enough effect; inconclusive = small, poorly fitted or top-dose-only effect; inactive = flat fitted curve, though single readings scatter. Potency is read from the fitted curve at half-maximal effect.",
  "data": [
    {"test": "Cell Viability - H-4-II-E (AID 543); also: nearly all actives have a fitted effect of over 35% in size", "conditions": "H-4-II-E rat hepatoma viability; series mostly up to 92.2 µM", "excerpt": "NIH Chemical Genomics Center [NCGC]\nNIH Molecular Libraries Screening Centers Network [MLSCN]\nNational Institutes of Environmental Health Sciences [NIEHS]\nNational Toxicology Program [NTP]\nWe have developed a 1536-well cell-based assay for quantitative high throughput screening (qHTS) against a number of cell lines to determine in vitro cytotoxicity of small molecules. This particular assay uses the H-4-II-E cell line which is derived from rat hepatoma.\nNCGC Assay Protocol Summary:\nThe CellTiter-Glo luminescent cell viability assay (Promega) is a homogeneous method to measure the number of viable cells in culture. The end point readout of this assay is based on quantitation of intracellular ATP, an indicator of metabolic activity, using the luciferase reaction. Luciferase catalyzes the oxidation of beetle Luciferin to oxyluciferin and light in the presence of ATP. The luminescent signal is proportional to amount of ATP present.\nUsing the CellTiter-Glo luminescent cell viability assay, the amount of cellular ATP was measured in the H-4-II-E cell line with complete culture medium following compound treatment for 40 hours. The assay was performed in opaque white Kalypsys 1536-well plates. In the screen, tamoxifen and doxorubicin were used as positive controls. Library compounds were measured for their ability to cause acute toxicity in the cell line, as reflected by a decrease in intracellular ATP levels, in a concentration-dependent manner. […] AC50 values were determined from concentration-response data modeled with the standard Hill equation.\nqHTS protocol fo CellTiter Glo H-4-II-E cellular assay\n[Step] [Parameter] [Value] [Description]\n1. Reagent; 5 uL; 1500 H-4-II-E cells/well\n2. Time; 5 hr; 37 °C incubation\n4. Controls; 23 nL; Tamoxifen 0.34 uM to 100 uM & Doxorubicin 0.02 nM to 100 uM\n5. Time; 40 hr; 37 °C incubation\n6. Reagent; 5 uL; CellTiter Glo reagent\n7. Time; 20 min; Room Temperature\n8. Detection; Luminescence; Viewlux plate reader\nKeywords: cell viability, cytotoxicity, H-4-II-E cell line, luminescence, NTPHTS, NTPHTS_NCGC, NIEHS, EPA, DSSTox, MLSMR, MLSCN, NIH Roadmap, qHTS, NCGC", "values": [
      {"molecule": "N#CSCSC#N", "Potency": "10 µM (active)"},
      {"molecule": "FC(F)(F)c1ccc(Cl)cc1", "Potency": "inactive"},
      {"molecule": "c1ccc2cc3c(cc2c1)-c1cccc2cccc-3c12", "Potency": "inactive"},
      {"molecule": "N#CC(Cl)Cl", "Potency": "inactive"},
      {"molecule": "Nc1ccccc1C(=O)OCCc1ccccc1", "Potency": "inactive"},
      {"molecule": "Oc1c(Br)c(Br)c(Br)c(Br)c1Br", "Potency": "50.1 µM (active)"},
      {"molecule": "CC(C)CC(C)Nc1ccc(Nc2ccccc2)cc1", "note": "(stereo unspecified)", "Potency": "50.1 µM (active)"},
      {"molecule": "[CH3][Hg][Cl]", "Potency": "5.01 µM (active)"},
      {"molecule": "C(=NC1CCCCC1)=NC1CCCCC1", "Potency": "1.26 µM (active)"},
      {"molecule": "CCCCCCCCn1sccc1=O", "Potency": "12.6 µM (active)"},
      {"molecule": "COP(=O)(OC)O/C(=C\\Cl)c1cc(Cl)c(Cl)cc1Cl", "Potency": "inactive"},
      {"molecule": "OC(c1ccc(Cl)cc1)(c1ccc(Cl)cc1)C(Cl)(Cl)Cl", "Potency": "inactive"},
      {"molecule": "[Cd+2].[Cl-].[Cl-]", "Potency": "1.26 µM (active)"},
      {"molecule": "CC(=O)[O-].CC(=O)[O-].O.O.[Cd+2]", "Potency": "2.51 µM (active)"},
      {"molecule": "O=C(O)C1C(C(=O)O)C2(Cl)C(Cl)=C(Cl)C1(Cl)C2(Cl)Cl", "note": "(stereo unspecified)", "Potency": "inactive"},
      {"molecule": "O=C1C2(Cl)C3(Cl)C4(Cl)C(Cl)(Cl)C5(Cl)C3(Cl)C1(Cl)C5(Cl)C24Cl", "note": "(stereo unspecified)", "Potency": "31.6 µM (active) and 50.1 µM (active)"},
      {"molecule": "C#CCO", "Potency": "inactive"},
      {"molecule": "CN(C)c1ccc(N=O)cc1", "Potency": "6.31 µM (active)"},
      {"molecule": "C[C@@H]1CC[C@@]2(OC1)O[C@H]1[C@@H](O)[C@H]3[C@@H]4CC[C@H]5C[C@@H](O[C@@H]6O[C@H](CO)[C@H](O[C@@H]7O[C@H](CO)[C@@H](O)[C@H](O[C@@H]8OC[C@@H](O)[C@H](O)[C@H]8O)[C@H]7O[C@@H]7O[C@H](CO)[C@@H](O)[C@H](O[C@@H]8O[C@H](CO)[C@@H](O)[C@H](O)[C@H]8O)[C@H]7O)[C@H](O)[C@H]6O)[C@H](O)C[C@]5(C)[C@H]4CC[C@]3(C)[C@H]1[C@@H]2C", "Potency": "20 µM (active)"},
      {"molecule": "O=[N+]([O-])C(Br)Br", "Potency": "31.6 µM (active)"},
      {"molecule": "O=C(CCl)c1ccccc1", "Potency": "15.8 µM (active)"}
    ]}
  ]
}
